Data from PubChem BioAssay AID1159580 (chemical genetic matrix, 2015).
Out of some 5,500 compounds screened, about 2,000 (36%) were called active. About 18% were inconclusive and are not listed. No stated cut-off is given here; in the data, active means normalized growth mostly below about 0.91 (no sharp cut-off); inconclusive means no clear call, values can overlap the other calls; inactive means mostly above about 0.92. This is one part of the list.

Assay: chemical genetic growth profiling, strain panel (AID 1159580);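 further: tested at 20 µM; growth read once vehicle control cultures reached saturation at 30 °C; 1 = growth at the plate median or of vehicle wells; lower values mean less growth of the strain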
Conditions: growth OD

Measured: normalized growth

C/C1=C\CC(C)(C)/C=C/CC2(C)OC2CC1 (stereo unspecified)
inactive: S. cerevisiae deletion strains, locus YBR021W, strain FUR4, hits give low values 1.02 | S. cerevisiae deletion strains, locus YBR229C, strain ROT2, hits give low values 1.01 | S. cerevisiae deletion strains, locus YCL029C, strain bik1, hits give low values 0.999 | S. cerevisiae deletion strains, locus YDL035C, strain GPR1, hits give low values 0.998 | S. cerevisiae deletion strains, locus YDL074C, strain BRE1, hits give low values 1.01 | S. cerevisiae deletion strains, locus YDL101C, strain DUN1, hits give low values 1.03 | S. cerevisiae deletion strains, locus YDL185W, strain tfp1, hits give low values 1.01 | S. cerevisiae deletion strains, locus YDL192W, strain arf1, hits give low values 1.01 | S. cerevisiae deletion strains, locus YDR101C, strain arx1, hits give low values 0.968 | S. cerevisiae deletion strains, locus YDR150W, strain NUM1, hits give low values 1.01 | S. cerevisiae deletion strains, locus YDR162C, strain NBP2, hits give low values 1 | S. cerevisiae deletion strains, locus YDR318W, strain mcm21, hits give low values 0.997 | S. cerevisiae deletion strains, locus YDR388W, hits give low values 1.01 | S. cerevisiae deletion strains, locus YDR502C, strain sam2, hits give low values 1.03 | S. cerevisiae deletion strains, locus YEL061C, strain CIN8, hits give low values 1.01 | S. cerevisiae deletion strains, locus YER110C, hits give low values 1.02 | S. cerevisiae deletion strains, locus YER155C, strain BEM2, hits give low values 1 | S. cerevisiae deletion strains, locus YER167W, strain BCK2, hits give low values 1 | S. cerevisiae deletion strains, locus YGL078C, strain dbp3, hits give low values 1.01 | S. cerevisiae deletion strains, locus YGL086W, strain mad1, hits give low values 1.01 | S. cerevisiae deletion strains, locus YGL248W, strain PDE1, hits give low values 1.04 | S. cerevisiae deletion strains, locus YGR135W, strain pre9, hits give low values 1.05 | S. cerevisiae deletion strains, locus YGR252W, strain gcn5, hits give low values 1.05 | S. cerevisiae deletion strains, locus YHR030C, strain SLT2, hits give low values 1 | S. cerevisiae deletion strains, locus YHR079C, strain IRE1 (second series), hits give low values 1.01 | S. cerevisiae deletion strains, locus YHR094C, strain hxt1, hits give low values 1.02 | S. cerevisiae deletion strains, locus YHR129C, strain ARP1, hits give low values 1.01 | S. cerevisiae deletion strains, locus YHR200W, strain rpn10, hits give low values 1.01 | S. cerevisiae deletion strains, locus YIL066C, strain RNR3, hits give low values 1.01 | S. cerevisiae deletion strains, locus YIL073C, strain SPO22, hits give low values 1.04 | S. cerevisiae deletion strains, locus YIL125W, strain kgd1, hits give low values 1.01 | S. cerevisiae deletion strains, locus YIR030C, strain dcg1, hits give low values 0.999 | S. cerevisiae deletion strains, locus YJL095W, strain BCK1, hits give low values 1.08 | S. cerevisiae deletion strains, locus YJL134W, strain LCB3, hits give low values 1 | S. cerevisiae deletion strains, locus YJL168C, strain set2, hits give low values 1.02 | S. cerevisiae deletion strains, locus YJL187C, strain SWE1 (second series), hits give low values 1.03 | S. cerevisiae deletion strains, locus YJR043C, strain POL32, hits give low values 0.99 | S. cerevisiae deletion strains, locus YJR075W, strain HOC1, hits give low values 1.01 | S. cerevisiae deletion strains, locus YKL009W, strain mrt4, hits give low values 1.01 | S. cerevisiae deletion strains, locus YKL068W, hits give low values 1 | S. cerevisiae deletion strains, locus YKL085W, strain MDH1 (second series), hits give low values 1.01 | S. cerevisiae deletion strains, locus YKL085W, strain MDH1, hits give low values 1.01 | S. cerevisiae deletion strains, locus YKR001C, strain vps1, hits give low values 0.998 | S. cerevisiae deletion strains, locus YLR039C, strain RIC1, hits give low values 1.04 | S. cerevisiae deletion strains, locus YLR058C, strain SHM2, hits give low values 1.01 | S. cerevisiae deletion strains, locus YLR102C, strain apc9, hits give low values 1.01 | S. cerevisiae deletion strains, locus YLR262C, strain YPT6, hits give low values 1.07 | S. cerevisiae deletion strains, locus YLR268W, strain sec22, hits give low values 0.99 | S. cerevisiae deletion strains, locus YLR342W, strain FKS1 (second series), hits give low values 1.02 | S. cerevisiae deletion strains, locus YLR371W, strain rom2, hits give low values 0.984 | S. cerevisiae deletion strains, locus YLR418C, strain cdc73, hits give low values 1.08 | S. cerevisiae deletion strains, locus YML016C, strain PPZ1, hits give low values 1 | S. cerevisiae deletion strains, locus YML032C, strain rad52, hits give low values 1 | S. cerevisiae deletion strains, locus YML124C, strain tub3, hits give low values 1 | S. cerevisiae deletion strains, locus YMR078C, strain ctf18, hits give low values 1.01 | S. cerevisiae deletion strains, locus YMR223W, strain ubp8, hits give low values 1.01 | S. cerevisiae deletion strains, locus YMR263W, strain SAP30, hits give low values 1.02 | S. cerevisiae deletion strains, locus YMR307W, strain GAS1, hits give low values 0.978 | S. cerevisiae deletion strains, locus YNL067W, strain RPL9B, hits give low values 1.02 | S. cerevisiae deletion strains, locus YNL153C, strain GIM3, hits give low values 1.03 | S. cerevisiae deletion strains, locus YNL233W, strain BNI4, hits give low values 1.03 | S. cerevisiae deletion strains, locus YNL250W, strain rad50, hits give low values 1.01 | S. cerevisiae deletion strains, locus YNL271C, strain bni1, hits give low values 1.01 | S. cerevisiae deletion strains, locus YNL298W, strain CLA4, hits give low values 0.995 | S. cerevisiae deletion strains, locus YNL307C, strain MCK1, hits give low values 1.03 | S. cerevisiae deletion strains, locus YNR052C, strain pop2, hits give low values 1.01 | S. cerevisiae deletion strains, locus YOL006C, strain TOP1, hits give low values 1 | S. cerevisiae deletion strains, locus YOL012C, strain htz1 1.6 | S. cerevisiae deletion strains, locus YOL147C, strain pex11, hits give low values 1.01 | S. cerevisiae deletion strains, locus YOR061W, strain CKA2, hits give low values 0.994 | S. cerevisiae deletion strains, locus YOR069W, strain VPS5, hits give low values 1.01 | S. cerevisiae deletion strains, locus YOR136W, strain idh2, hits give low values 1 | S. cerevisiae deletion strains, locus YOR144C, strain elg1, hits give low values 1 | S. cerevisiae deletion strains, locus YOR184W, strain ser1, hits give low values 0.986 | S. cerevisiae deletion strains, locus YOR316C, strain cot1, hits give low values 1 | S. cerevisiae deletion strains, locus YPR119W, strain clb2, hits give low values 1.02 | S. cerevisiae deletion strains, locus YPR141C, strain kar3, hits give low values 1.01 | S. cerevisiae deletion strains, locus YPR163C, strain tif3, hits give low values 1.02 | S. cerevisiae deletion strains, locus YPR167C, strain met16, hits give low values 1.02 | S. cerevisiae deletion strains, strain wtn01, hits give low values 0.974 | S. cerevisiae strains, strain wild type, hits give low values 1.01
